# PPC-1+TRAIL kill: PPC-1 cancer cell killing with TRAIL present | cell killing (% activity), % at 4 µM or 5 µM | PPC-1 cells + TRAIL, ATPLite viability luminescence | 0.41% of 220,000 active;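 active = cell killing above 50% in the first pass at 4 µM, then a duplicate retest at 5 µM averaging 50% or more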
# C8 TRAIL sens: caspase-8 TRAIL sensitization; NB7+C8 cells + TRAIL, ATPlite viability luminescence; inhibition (viability loss, TRAIL sensitization), % at 10 µM; 1% of 360,000 active; AID 624354;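 active = compounds causing at least 50% loss of cell viability in the single-dose screen, relative to plate controls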
# STAT3 inh: reduces IL-6 driven STAT3 reporter signal. 0.89% of 190,000 active. inhibition, % at 5.5 µM. AID 862. U3A cells, IL-6 STAT3-luciferase reporter, luminescence; host cell line lacks STAT1;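 active = inhibition above the mean inhibition across all screened compounds plus 3 SD, cut at about 44% in these data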
# Platelet DG rel: modulates dense granule release in human platelets | human platelet-rich plasma, SFLLRN dense granule ATP release, luminescence | inhibition, %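 (compounds screened at 7.5 µM in platelet-rich plasma)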 | 0.22% of 300,000 active;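 active = mean replicate score, as percent of positive control, at or above 50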
# STAT1 inh: reduces IFN-gamma driven STAT1 reporter signal; NIH 3T3 STAT1-luciferase reporter, luminescence; inhibition, % at 5.5 µM; 0.35% of 200,000 active;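 active = inhibition above a set limit, the mean inhibition across all tested compounds plus 3 SD, cut at about 34% in these data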
# A number is an active result; i = inactive; nt = no result shown. Only some compounds are listed: those with a hit (about 1.6% of all), similar ones and a draw of the others.
SMILES,PPC-1+TRAIL kill,C8 TRAIL sens,STAT3 inh,Platelet DG rel,STAT1 inh
O=C(Nc1ccccc1NC(=O)c1csnn1)c1csnn1,i,i,i,i,i
COc1ccc(C(c2sc3nc(C)nn3c2O)N2CCCCC2)cc1 (centres undefined),nt,i,i,59,i
CCOc1ccc(C(=O)N/N=C/c2ccccc2[N+](=O)[O-])cc1,52,76,i,i,i
CN(C)c1ccc(/C=C/c2nc3ccccc3c(=O)[nH]2)cc1,nt,91,nt,i,nt
CC(=O)N1CCN(C(=O)c2ccco2)CC1,nt,i,nt,i,nt
O=c1c2c([nH]n1-c1ccccc1)C[C@@H](C1CCCCC1)O[C@H]2c1ccc(F)cc1,nt,i,nt,nt,nt
Nc1nn2cc(-c3ccc(Br)cc3)nc2c2ccccc12,i,51,nt,i,nt
COc1ccc(NS(=O)(=O)c2cccc(C(=O)N/N=C/c3c(F)c(F)c(F)c(F)c3F)c2)cc1,nt,66,nt,nt,nt
CCCCC1CCC(C(=O)N(CCCC)c2c(N)n(CCCC)c(=O)[nH]c2=O)CC1 (centres undefined),nt,72,nt,i,nt
CNC(=O)COC(=O)c1ccc(-c2nc3ccccc3s2)s1,66,i,i,i,i
COc1cc2c(cc1OC)-c1cc(NC3CCCCC3)nc(=O)n1CC2,i,i,i,65,i
Cn1sc(NC(=O)c2ccc(Cl)cc2)nc1=O,i,50.2,i,i,i
CCCCCCCCN1C(=O)[C@H](CC(=O)NCCCOCCCC)C[C@@]2(C(=O)OCC)CCCC=C12,nt,i,nt,nt,nt
Cc1ccc(NC(=O)c2ccc(CSc3nnnn3C)cc2)cc1,i,58,i,i,i
COc1ccc(C(=O)c2c(C(F)(F)F)oc3c2C(=O)c2ccccc2C3=O)cc1,i,98,i,i,i
O=C(OCc1ccccc1)N(CCCCN(CCCNCc1ccccc1)C(=O)OCc1ccccc1)CCCNCc1ccccc1,nt,96,nt,nt,nt
COc1ccc(/C=N/Nc2ccccn2)cc1O,i,i,nt,80,nt
O=C(OCC(=O)N1CCC(Cc2ccccc2)CC1)c1ccc(O)cc1,nt,i,nt,nt,nt
COc1ccc2[nH]c3c(NCCC4=CCCCC4)ncnc3c2c1,nt,54,i,i,i
CC(C)(C)OC(=O)N1CCc2onc(-c3ccc(Cl)cc3)c2C1=O,nt,i,nt,nt,nt
O=C(OCCN1C(=O)c2cccc3c(N4CCOCC4)ccc(c23)C1=O)c1ccc(Cl)cc1Cl,i,i,i,i,i
Cc1ccc(C(=O)N/C(=C\c2cn(C)c3ccccc23)C(=O)NCCCN2CCOCC2)cc1,nt,i,nt,i,nt
COc1cc(Cl)c(NC2=CC(=O)C(=O)c3ccccc32)c(OC)c1,nt,87,nt,nt,nt
Cc1ccn2cc(C(=O)Nc3cccc(C(=O)NC4CC4)c3)nc2c1,nt,54,nt,nt,nt
O=C(CCCCCN1C(=O)c2ccccc2C1=O)Nc1ccc(S(=O)(=O)N2CCCCC2)cc1,i,i,i,i,i
SMILES,PPC-1+TRAIL kill,C8 TRAIL sens,STAT3 inh,Platelet DG rel,STAT1 inh
COc1ccc(CCNC(=O)Cn2c(=O)oc3ccccc32)cc1OC,i,i,i,i,i
COc1ccc(CCNc2ccc(N3C(=O)CC(C)C3=O)cc2[N+](=O)[O-])cc1 (centres undefined),i,i,i,i,i
O=C1C=C(Nc2ccc(F)cc2)c2ccccc2C1=O,nt,58,nt,nt,nt
O=C(Nc1ccc(C(=O)O)cc1)/C(=C\C=C\c1ccccc1)NC(=O)c1ccccc1Br,nt,50,nt,i,nt
O=C(Nc1ccc(Br)cc1F)c1ccc2c(c1)OCCO2,nt,54,nt,i,nt
CC(C)CN1CCN(C(=O)COC(=O)c2ccc(S(C)(=O)=O)c([N+](=O)[O-])c2)CC1,nt,i,nt,nt,nt
Cc1ccc2nc(-c3ccccc3)nn2c1,nt,76,nt,nt,nt
COc1ccc(-c2cc(C(=O)N3CCCC3)no2)cc1,nt,62,nt,i,nt
CCOC(=O)N1CCN(C(=O)c2ccc3c(=O)n(Cc4ccc(OC)cc4)c(=S)[nH]c3c2)CC1,i,i,i,nt,i
Cc1cc(OCc2nc(N)nc(N)c2-c2ccc(Cl)c(Cl)c2)ccc1[N+](=O)[O-],nt,83,nt,nt,nt
CCOC(=O)[C@]12CCC=C1N(Cc1ccc3c(c1)OCO3)C(=O)[C@H](CC(=O)N1CCC(c3ccccc3)CC1)C2,nt,i,nt,nt,nt
COc1ccc(OCC(=O)N/N=C(\C)c2ccc(-n3ccnc3)cc2)cc1,i,i,i,i,i
Cc1c(C)c2ccc(OCC(=O)Nc3nccs3)cc2oc1=O,nt,55,nt,i,nt
COc1ccc(/C=N/Nc2cc(C)nc(-n3nc(C)cc3C)n2)c(OC)c1,i,55,i,i,i
